{"source": "PubChem BioAssay AID1117361", "about": "(Southern Research Institute, 2015)", "note": "The whole screen tested about 3,600 compounds, of which about 900 (25%) were called active. No rule for the calls is given here. The list is a sample of the results. Measured potencies and affinities stand elsewhere."}
{"biological_target": "Protein Tat (Human immunodeficiency virus type 1 group M subtype B (isolate HXB2)) (UniProt P04608)", "test": "inhibitors of Tat binding to TAR RNA, dose response, counter-screen for Vif-APOBEC3G degradation inhibitor project, biochemical, fluorescence polarization, FAM-labeled TAR RNA (AID 1117361)", "settings": "outcome: at 100 µM (top of the series) unless noted; series mostly up to 100 µM"}
{"smiles": "CS(=O)(=O)N1CCCCC1CCN1CCCCC1", "note": "(stereo not drawn)", "outcome": "inactive"}
{"smiles": "CC1(C)CC(=O)C(C2NCCc3ccccc32)=C(O)C1", "note": "(stereo not drawn)", "outcome": "inactive"}
{"smiles": "CCN(CC)CC(=O)Nc1nn(-c2ccccc2)nc1C(N)=O", "outcome": "inactive"}
{"smiles": "Cc1ccc(S(=O)(=O)n2cnc3ccccc32)c(C)c1", "outcome": "inactive"}
{"smiles": "CCCCNC(=O)c1c(O)c2cccc3c2n(c1=O)CCC3", "outcome": "inactive"}
{"smiles": "N#CC1(c2ccc(NC(=O)c3ccccc3F)cc2)CCCC1", "outcome": "inactive"}
{"smiles": "CCCCCn1c(CN2CCN(c3cc(Cl)ccc3C)CC2)nc2c1c(=O)[nH]c(=O)n2C", "outcome": "inactive"}
{"smiles": "CCOc1c(OC)cccc1C1CC(=O)Nc2cc3c(cc21)OCCO3", "note": "(stereo not drawn)", "outcome": "inactive"}
{"smiles": "CCc1ccccc1N(CC)C(=O)CCc1nc(-c2ccc(C)cc2)no1", "outcome": "inactive"}
{"smiles": "NS(=O)(=O)c1ccc(NC(=O)COC(=O)CC2Sc3ccccc3NC2=O)cc1", "note": "(stereo not drawn)", "outcome": "inactive"}
{"smiles": "COc1cc(C(C2C(=O)CC(C)(C)CC2=O)C2C(=O)CC(C)(C)CC2=O)cc(OC)c1OC", "outcome": "inactive"}
{"smiles": "O=C(Nc1cc(Cl)ccc1Oc1ccccc1)c1cnccn1", "outcome": "inactive"}
{"smiles": "Cc1cn(C2CCCCO2)c(=O)[nH]c1=O", "note": "(stereo not drawn)", "outcome": "inactive"}
{"smiles": "CN(C)NC1CCS(=O)(=O)C1", "note": "(stereo not drawn)", "outcome": "inactive"}
{"smiles": "Cn1nnnc1SCC(=O)NCc1ccco1", "outcome": "inactive"}
{"smiles": "O=C(Cn1cnc2c(nnn2Cc2ccc(F)cc2)c1=O)NCc1ccco1", "outcome": "inactive"}
{"smiles": "COc1ccc2c(c1OC)C(=O)OC2Nc1nc(-c2cc3cc([N+](=O)[O-])ccc3oc2=O)cs1", "note": "(stereo not drawn)", "outcome": "inactive"}
{"smiles": "CCOc1ccc(CCNC(=O)C2CC(C)=CCC2C(=O)O)cc1OCC", "note": "(stereo not drawn)", "outcome": "inactive"}
{"smiles": "COc1ccc2c(=O)c3c(=O)n(-c4ccc(C)cc4)c(-c4ccccc4)nc3oc2c1", "outcome": "inactive"}
{"smiles": "CCC(Sc1nc2cc(OC)c(OC)cc2c(=O)n1Cc1ccco1)C(=O)NCCOC", "note": "(stereo not drawn)", "outcome": "inactive"}
{"smiles": "CCN1/C(=C(\\O)c2ccccc2)C(=O)c2ccccc2S1(=O)=O", "outcome": "inactive"}
{"smiles": "COc1ccc(C2C(C#N)=C(N)Oc3n[nH]c(C)c32)cc1Cn1nnc2ccccc21", "note": "(stereo not drawn)", "outcome": "inactive"}
{"smiles": "NC(=O)C1CCN(C(=O)C23CC4CC(CC(C4)C2)C3)CC1", "outcome": "inactive"}
